The results in this text go back to PubChem BioAssay (NCATS).

Structures are written as SMILES. Inconclusive results are not listed. A call without a number means that no potency is given here. Calls of active or inactive are those of the source. Unless noted, calls come from the whole dose curve; as a rule, active = well fitted curve in the direction sought with a large enough effect; inconclusive = small, poorly fitted or top-dose-only effect, or another doubt; inactive = no such curve, though single readings can be large; an effect the other way counts as inactive or inconclusive.

Assay [1] can be described thus: qHTS Assay for Identification of Small Molecule Antagonists for Thrombopoietin (TPO) Signaling Pathway (AID 918). Note: potency is the fitted concentration of half-maximal effect; nearly all actives have a fitted effect of over 60% in size. The following applies: TPO-dependent cell signaling reporter, antagonist mode. The essentials: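 Murine Ba/F3 cells expressing human TPO receptor and a Glycoprotein IIb promoter-luciferase reporter, IL-3-starved overnight, treated with compound plus TPO at EC50 (26 pM final). After 24 h at 37 C, luminescence read to detect inhibitors.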
A general note: Quantitative high-throughput screening tests each substance at several concentrations.

The nature of assay [2]: Confirmation and Secondary Assay for Modulators of Hemoglobin Beta Chain Splicing at IVS2 705 locus (AID 930). The following applies: HeLa EGFP-705 splicing reporter, GFP fluorescence, 48 h; series mostly up to 46.1 µM. The essentials: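 Fluorescence gain (488 nm laser, 500-520 nm PMT) reflects restored correct splicing of a mutant IVS2-705 intron inside EGFP in stably transfected HeLa cells after 2-day compound treatment.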

The target of assay [3] is Muscarinic acetylcholine receptor M1 (Rattus norvegicus) (UniProt P08482). The experiment in a line: qHTS Assay for Antagonists of Acetylcholine Muscarinic M1 Receptor: Measurement of IP-One Response (AID 944). Note: nearly all actives have a fitted effect of over 75% in size. Note: potency is the fitted concentration of half-maximal effect. To be noted: CHO-M1 cells, IP-One HTRF, antagonist mode; series mostly up to 46.1 µM. The method, boiled down:
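CHO cells stably expressing rat M1, pretreated 10 min with compound, then stimulated 30 min with carbachol at EC80 (200 nM) in LiCl-containing buffer pH 7.4; IP1 accumulation read by HTRF competition (665/620 nm).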

Assay [4] concerns the target Pyruvate kinase PKM (Homo sapiens) (UniProt P14618). The experiment in a line: qHTS Assay for Activators of Human Muscle Pyruvate Kinase (AID 954; active = well fitted curve in the direction sought with a large enough effect, not every such curve was filed as active). To be noted: purified human muscle pyruvate kinase, luciferase-coupled luminescence, 1 h; series mostly up to 57.5 µM. The method, boiled down: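 Purified human PKM2 (0.1 nM) with 0.5 mM PEP (Km) and 0.1 mM ADP in 50 mM imidazole pH 7.2, KCl, MgCl2, 1 h at room temperature; ATP formed read by coupled luciferase luminescence. Normalized to no-enzyme/110 uM thiadiazolimine inhibition; 0.3 nM enzyme column for activation.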

The nature of assay [5]: qHTS Assay for Identification of Small Molecule Agonists for Thrombopoietin (TPO) Signaling Pathway (AID 917). To be noted: TPO signaling pathway reporter cells, agonist qHTS, stimulated with TPO at its EC50; series mostly up to 38.5 µM. The method, boiled down: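 Murine Ba/F3 cells stably expressing human TPO receptor and a Glycoprotein IIb promoter–luciferase reporter were IL-3-starved overnight, then treated with compounds plus TPO (26 pM final, its EC50) for 24 hrs at 37 C; luminescence was read.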

Assay [6] has as its target Pyruvate kinase (Leishmania mexicana) (UniProt Q27686). Nature of the assay: qHTS Validation Assay for Inhibitors of Leishmania Mexicana Pyruvate Kinase (AID 945). Note: potency is the fitted concentration of half-maximal effect. The following applies: purified L. mexicana pyruvate kinase, enzyme activity, E451W mutant enzyme; series mostly up to 57.5 µM. The essentials: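 Compounds are tested as eight-point concentration series. Reactions contain 0.2 nM LmPYK E451W, 0.5 mM PEP, 0.1 mM ADP, 7 mM MgCl2 and 50 mM KCl at pH 7.2, run 1 h at room temperature, then read by PKLight luminescence.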

For assay [7], the target named is Muscarinic acetylcholine receptor M1 (Rattus norvegicus) (UniProt P08482). Nature of the assay: qHTS Assay for Antagonists of Acetylcholine Muscarinic M1 Receptor: Kinetic Measurement of Intracellular Calcium Response (AID 943). Note: nearly all actives have a fitted effect of over 75% in size. Note: potency is the fitted concentration of half-maximal effect. To be noted: M1-expressing cells, kinetic intracellular calcium fluorescence; series mostly up to 35.3 µM. The essentials:
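CHO cells expressing rat M1 receptor, Fluo-4 loaded, preincubated 10 min with compound, then stimulated with EC80 carbachol (100 nM final). Kinetic calcium fluorescence over 4 min; response taken as peak over basal signal.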

Assay [8] is described as follows: Cell Viability - LYMP2-001 (AID 921). Note: nearly all actives have a fitted effect of over 70% in size. The following applies: LYMP2-001 lymphoblastoid cell viability; series mostly up to 92.2 µM. The essentials: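 Human lymphoblastoid cells (Coriell), 2500 per well, were preincubated 5 hr at 37 C, then exposed to compounds in complete medium for 24 hr at 37 C. Cellular ATP was read by CellTiter-Glo luminescence; AC50 from Hill fits of concentration-response data.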

Assay [9] is described as follows: MultiTox-Fluor Cytotoxicity Assay - LYMP1-001 - Dead Cells (AID 946).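 Note: cells exposed to compound for 16 h.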 The following applies: LYMP1-001 lymphoblastoid cells, dead-cell protease fluorescence; series mostly up to 92.2 µM. The essentials:
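LYMP1-001 lymphoblastoid cells (2500/well) treated 16 h at 37 C. Dead-cell protease cleavage of bis-AAF-R110 read at Ex/Em 485/520. Normalized to DMSO and 15 uM tetraoctylammonium bromide; AC50 from Hill fits.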

A short description of assay [10]: MultiTox-Fluor Cytotoxicity Assay - LYMP1-001 - Live Cells (AID 947). The following applies: LYMP1-001 lymphoblastoid cells, live-cell protease fluorescence viability; series mostly up to 92.2 µM.

Sequence of Muscarinic acetylcholine receptor M1 (Rattus norvegicus) (P08482 whole entry, looked up): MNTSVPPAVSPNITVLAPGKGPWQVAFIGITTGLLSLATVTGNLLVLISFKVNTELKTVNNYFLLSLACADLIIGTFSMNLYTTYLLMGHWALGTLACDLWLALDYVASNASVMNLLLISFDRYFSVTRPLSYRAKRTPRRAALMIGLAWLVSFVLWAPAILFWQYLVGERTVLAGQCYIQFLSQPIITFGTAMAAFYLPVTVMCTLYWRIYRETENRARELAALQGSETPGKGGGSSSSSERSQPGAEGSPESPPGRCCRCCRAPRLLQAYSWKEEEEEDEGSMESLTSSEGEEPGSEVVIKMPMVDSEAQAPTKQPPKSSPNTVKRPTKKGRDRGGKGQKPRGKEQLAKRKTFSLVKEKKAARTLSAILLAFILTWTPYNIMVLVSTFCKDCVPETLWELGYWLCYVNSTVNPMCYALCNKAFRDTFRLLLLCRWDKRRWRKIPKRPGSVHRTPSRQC
Sequence of Pyruvate kinase (Leishmania mexicana) (Q27686 2-499 E452W): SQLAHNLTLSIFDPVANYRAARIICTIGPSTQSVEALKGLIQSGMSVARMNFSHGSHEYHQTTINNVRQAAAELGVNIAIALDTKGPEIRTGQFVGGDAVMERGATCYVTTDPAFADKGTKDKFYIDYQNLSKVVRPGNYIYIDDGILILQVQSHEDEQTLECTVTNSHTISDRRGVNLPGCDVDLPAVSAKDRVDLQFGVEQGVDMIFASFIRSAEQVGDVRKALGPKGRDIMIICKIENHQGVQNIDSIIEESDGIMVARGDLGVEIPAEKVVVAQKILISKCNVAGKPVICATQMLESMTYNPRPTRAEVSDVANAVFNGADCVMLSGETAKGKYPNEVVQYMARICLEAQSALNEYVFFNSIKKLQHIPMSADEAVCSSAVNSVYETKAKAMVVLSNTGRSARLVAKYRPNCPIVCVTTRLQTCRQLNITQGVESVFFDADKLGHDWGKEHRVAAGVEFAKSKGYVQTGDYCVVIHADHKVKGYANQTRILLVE
Sequence of Pyruvate kinase PKM (Homo sapiens) (P14618 whole entry, looked up): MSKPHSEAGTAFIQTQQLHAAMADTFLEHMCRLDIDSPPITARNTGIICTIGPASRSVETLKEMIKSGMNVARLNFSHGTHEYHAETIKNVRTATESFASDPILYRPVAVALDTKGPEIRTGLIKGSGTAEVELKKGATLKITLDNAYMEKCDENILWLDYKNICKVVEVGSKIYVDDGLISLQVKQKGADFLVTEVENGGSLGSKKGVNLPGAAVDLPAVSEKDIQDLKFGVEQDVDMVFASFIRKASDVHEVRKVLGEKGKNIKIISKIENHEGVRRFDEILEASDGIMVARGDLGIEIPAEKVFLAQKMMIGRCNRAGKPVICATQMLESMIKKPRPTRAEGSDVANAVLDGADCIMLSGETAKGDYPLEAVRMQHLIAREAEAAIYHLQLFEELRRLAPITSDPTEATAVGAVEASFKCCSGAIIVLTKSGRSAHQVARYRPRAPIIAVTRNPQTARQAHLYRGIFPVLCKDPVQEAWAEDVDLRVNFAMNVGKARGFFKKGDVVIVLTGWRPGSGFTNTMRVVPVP

On to `Nc1ncn([C@@H]2O[C@H](CO)[C@@H](O)[C@H]2O)c(=O)n1`, for which the Potency in assay [1] was 3.16 µM (active). Further, the call in [2] and in assay [4] was inactive. In [3], the Potency result was “inactive”.
Regarding `NCCCNCCSP(=O)(O)O`, the call in assay [5] and in assay [4] was inactive. In addition, the Potency entry in assay [6] is “inactive”.
For `CC(=O)Oc1cc(C(C)C)c(OCCN(C)C)cc1C`, the outcome in [5] and in assay [4] was inactive. For the same molecule, the Potency in assay [3] is 12.6 µM (active).
As to `CCNC(=O)N1CCN(CCCC(c2ccc(F)cc2)c2ccc(F)cc2)CC1`, the call in assay [5] and in [4] was inactive. The Potency in [3] was 17.8 µM (active).
Turning to `CCc1c(C)[nH]c2c1C(=O)C(CN1CCOCC1)CC2` (configuration not stated), the result in assay [5] and in assay [4] was inactive. The Potency entry in assay [3] is “inactive”.
`CC1=C(C)C(=O)C(CCCCC#CCCCC#CCO)=C(C)C1=O`: the outcome in assay [5] and in assay [4] was inactive. Further, the Potency entry in assay [7] is “inactive”.
Turning to `C[C@]12CCC(=O)C=C1CC[C@@H]1[C@@H]2CC[C@@]2(C)[C@H]1CC[C@]2(O)C(=O)CO`, the call in assay [5] and in [4] was inactive.
As for `C(=C\c1ccccc1)/CN1CCN(C(c2ccccc2)c2ccccc2)CC1`, the outcome in [5] and in assay [4] was inactive.
Turning to `Cc1nc2sccn2c(=O)c1CCN1CCC(=C(c2ccc(F)cc2)c2ccc(F)cc2)CC1`, the molecule was classed as inactive in [5] and in assay [4]. The Potency was 3.16 µM (active) in assay [7] and 15.8 µM (active) in assay [3]. In [6], the Potency result was “inactive”.
For `C[C@]12C=CC(=O)C=C1CC[C@H]1[C@@H]3C[C@@H](O)[C@](O)(C(=O)CO)[C@@]3(C)C[C@H](O)[C@@]12F`, the outcome in assay [5] and in [4] was inactive. Besides, the Potency result in assay [6] was “inactive”.
Turning to `C[C@]12CCC(=O)C=C1CC[C@@H]1[C@@H]2C(=O)C[C@@]2(C)[C@H]1CC[C@]2(O)C(=O)CO`, the molecule was classed as inactive in [5] and in assay [4].
`c1cnc(N2CCN(Cc3ccc4c(c3)OCO4)CC2)nc1`: the call in [5] and in assay [4] was inactive. In addition, the Potency in assay [7] was 14.1 µM (active).
For `O=C(O)CN(CCN(CC(=O)O)CC(=O)O)CCN(CC(=O)O)CC(=O)O`, the result in [5] and in [4] was inactive. Further, the Potency result in [7] and in assay [3] was “inactive” in each case.
As for `C[N+](C)(C)CCCCCCCCCC[N+](C)(C)C`, the call in assay [5] and in [4] was inactive. The Potency result in assay [6] was “inactive”.
In the case of `C[N+](C)(C)CCOC(=O)CCC(=O)OCC[N+](C)(C)C`, the molecule was classed as inactive in [5] and in [4].
As for `C[n+]1cc2c3c(ccc2c2ccc4cc5c(cc4c21)OCO5)OCO3`, the Potency in assay [1] was 1 µM (active); in assay [3], 12.6 µM (active); in assay [6], 10 µM (active). For the same molecule, the result in assay [2] and in assay [4] was inactive.
Consider `CCOC(=O)c1cnc2c(cnn2CC)c1NN=C(C)C`, for which the outcome in assay [5] and in assay [4] was inactive. Besides, the Potency entry in [7] is “inactive”.
Regarding `CC(N=C(NC#N)Nc1ccncc1)C(C)(C)C` (configuration not stated), the outcome in [2] was inactive.
Consider `CCCCNC(=O)NS(=O)(=O)c1ccc(C)cc1`, for which the molecule was called inactive in assay [8], in [2], in [9], in [10] and in assay [4]. Besides, the Potency result in [3] is “inactive”.
Regarding `CCCNC(C)C(=O)Nc1ccccc1C` (configuration not stated), the call in assay [2] was inactive.
For the molecule `CCCCOCCOCCOCc1cc2c(cc1CCC)OCO2`, the result in assay [8], in assay [9] and in assay [10] was inactive.
Turning to `C[C@H](CS)C(=O)N1CCC[C@H]1C(=O)O`, the call in assay [4] was inactive.
Turning to `C#CCN(C)CCCOc1ccc(Cl)cc1Cl`, the Potency entry in [6] is “inactive”. Further, the molecule was called inactive in assay [4].
As for `Nc1c2c(nc3ccccc13)CCCC2O` (configuration not stated), in [2], the molecule was called inactive.
For `Cc1nc2ccccn2c(=O)c1CCN1CCC(C(=O)c2ccc(F)cc2)CC1`, the outcome in assay [2] and in assay [4] was inactive. The Potency in assay [3] is 8.91 µM (active).
For the molecule `COc1cc2c(cc1OC)-c1cc(=Nc3c(C)cc(C)cc3C)n(C)c(=O)n1CC2`, the molecule was classed as inactive in [4].
For `CC(C)COCC(CN(Cc1ccccc1)c1ccccc1)N1CCCC1` (configuration not stated), the result in [2] was inactive.
With `Fc1ccc(C(c2ccc(F)cc2)N2CCN(C/C=C/c3ccccc3)CC2)cc1`, in assay [2], the call was inactive.
For the molecule `CCCCCN(CCCCC)C(=O)C(CCC(=O)O)NC(=O)c1ccc(Cl)c(Cl)c1` (configuration not stated), the call in assay [2] was inactive.
Regarding `CCc1cccc(N(C)C(N)=Nc2cccc3ccccc23)c1`, the Potency result in assay [6] is “inactive”. Further, in [4], the outcome was inactive.
Take `C=CCc1ccccc1OCC(O)CNC(C)C` (configuration not stated): the molecule was classed as inactive in [2].
Take `NC(=Nc1ccccc1)Nc1ccccc1`: the outcome in assay [8], in [9] and in assay [10] was inactive.
As for `CC(=O)OC(C)C[N+](C)(C)C` (configuration not stated), in assay [2], the result was inactive.
Take `COc1cc(C(=O)OCCCN2CCCN(CCCOC(=O)c3cc(OC)c(OC)c(OC)c3)CC2)cc(OC)c1OC`: the values for the Potency in assay [1], in assay [7] and in assay [3] were 10 µM (active), 0.316 µM (active) and 4.47 µM (active), respectively. The Potency entry in assay [6] is “inactive”. For the same molecule, the outcome in [4] was inactive.
In the case of `c1cc(CN2CCCCC2)cc(OCCCNc2nc3ccccc3s2)c1`, the results for the Potency in assay [7] and in [3] were 8.91 µM (active) and 14.1 µM (active), respectively. Also, in assay [6], the Potency entry is “inactive”. Moreover, the outcome in assay [4] was inactive.
On to `CN(C)CCCN1c2ccccc2Sc2ccc(C(F)(F)F)cc21`, for which the molecule was classed as inactive in [2] and in assay [4]. For the same molecule, the figures for the Potency in assay [7] and in [3] were 0.158 µM (active) and 1 µM (active), respectively.
As for `CCC(=O)c1ccc2c(c1)N(CCCN(C)C)c1ccccc1S2`, the Potency is 0.398 µM (active) in assay [7] and 1.41 µM (active) in assay [3]. Further, the Potency result in [6] is “inactive”. Moreover, in [4], the call was inactive.
For `CCCCNc1c(C(=O)OCC)c(C)nc2c1cnn2CC`, in assay [3], the Potency entry was “inactive”. Also, in [4], the molecule was classed as inactive.
`CC(C)(Oc1ccc(CCNC(=O)c2ccc(Cl)cc2)cc1)C(=O)O`: the molecule was called inactive in assay [2].
